# Source: the supplement of paper PMC8007513
# Counter-ions that a name gives are not always drawn. ± gives the standard error. The whole screen tested about 1,300 compounds, of which about 75 (6%) showed an effect of 50% or more. The sample as a whole holds a higher share of strong results than the screen did.
# Test system: Trichoderma virens ATCC 9645
# Experiment: growth yield (OD600) relative to untreated control; higher = less growth inhibition
# Settings: compound concentration: 100 uM
# In short: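 Library compounds (100 μM final), with or without a co-applied biocide (200 ng ml^−1), were added to 100 μl aliquots of Trichoderma virens ATCC 9645 spores at 15,000 spores ml^−1 in potato dextrose broth. Cultures were grown at 30 °C in 96-well plates, and OD600 was measured at 40 h and 72 h. Each growth value is a mean of duplicate screens, expressed relative to the control with neither agent.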
SMILES,growth yield (40 h) [%],growth yield (72 h) [%]
CC(C)c1c(C(=O)Nc2ccccc2)c(-c2ccccc2)c(-c2ccc(F)cc2)n1CC[C@@H](O)C[C@@H](O)CC(=O)O [Atorvastatin],106,85.1 ± 10
CCSc1ccc2c(c1)N(CCCN1CCN(C)CC1)c1ccccc1S2 [Thiethylperazine dimalate],3.02 ± 0.16,2.73 ± 0.42
CN(C)CCN(Cc1ccccc1)c1ccccn1 [Tripelennamine hydrochloride],107 ± 1.4,100 ± 1.6
CCCCCCCCCCCCCCCC[N+](C)(C)CCN(Cc1ccc(OC)cc1)c1ncccn1 [Thonzonium bromide],0,0
CC1(C)O[C@@H]2C[C@H]3[C@@H]4C[C@H](F)C5=CC(=O)C=C[C@]5(C)[C@H]4[C@@H](O)C[C@]3(C)[C@]2(C(=O)CO)O1 [Flunisolide],100.5 ± 0.48,96.5 ± 1.3
C[N+](C)(CCOc1ccccc1)Cc1ccccc1.O=C([O-])c1cc2ccccc2cc1O [Bephenium hydroxynaphthoate],73.2 ± 1.1,79.6 ± 2.2
O=C1OCCN1/N=C/c1ccc([N+](=O)[O-])o1 [Furazolidone],84.3 ± 7.2,87.7 ± 5.9
CC/C(=C(\c1ccccc1)c1ccc(OCCN(C)C)cc1)c1ccccc1 [Tamoxifen citrate],1.11 ± 0.48,1.26 ± 0.21
COc1c(O[C@@H]2O[C@H](CO)[C@@H](O)[C@H](O)[C@H]2O)cc2c(c1OC)-c1ccc(SC)c(=O)cc1[C@@H](NC(C)=O)CC2 [Thiocolchicoside],101 ± 1.4,103 ± 2.2
COC(=O)CCc1ccc(OCC(O)CNC(C)C)cc1 (stereo not drawn) [Esmolol hydrochloride],105 ± 4.6,100 ± 1.5
CCCCC(C)(O)C/C=C/[C@H]1[C@H](O)CC(=O)[C@@H]1CCCCCCC(=O)OC (mixture of isomers) [Misoprostol],105 ± 1.3,109 ± 4.1
CCCCCNC(=N)N/N=C/c1c[nH]c2ccc(OC)cc12 [Tegaserod maleate],5.24 ± 0.16,3.88 ± 0.52
CNCC(O)c1ccc(OC(=O)C(C)(C)C)c(OC(=O)C(C)(C)C)c1 (stereo not drawn) [Dipivefrin hydrochloride],99.28 ± 0.79,100.2 ± 0.94
Clc1ccc(C(Cn2ccnc2)OCc2csc3c(Cl)cccc23)c(Cl)c1 (stereo not drawn) [Sertaconazole nitrate],3.81,2.73
COc1cc(N)c(Cl)cc1C(=O)NC1CCN(CCCOc2ccc(F)cc2)CC1OC (stereo not drawn) [Cisapride],108,109
C=CCOC(Cn1ccnc1)c1ccc(Cl)cc1Cl (stereo not drawn) [Enilconazole],3.49,3.04 ± 0.32
CC(C(=O)O)c1cccc(Oc2ccccc2)c1 (stereo not drawn) [Fenoprofen calcium salt dihydrate],97.5 ± 10,97.7 ± 13
CCOC(=O)C1=C(COCCN)NC(C)=C(C(=O)OC)C1c1ccccc1Cl (stereo not drawn) [Amlodipine],105 ± 12,113 ± 11
OCCN1CCN(CCCN2c3ccccc3Sc3ccc(Cl)cc32)CC1 [Perphenazine],59.1 ± 5.1,113 ± 14
CC1CC(OC(=O)c2ccccc2O)CC(C)(C)C1 (stereo not drawn) [Homosalate],109 ± 3.2,105.8 ± 0.32
CC(=O)Nc1ccc(CC(=O)O)cc1 [Actarit],106 ± 5.4,102 ± 3.4
Cc1cc(C)nc(NS(=O)(=O)c2ccc(N)cc2)n1 [Sulfamethazine sodium salt],106 ± 4.5,101 ± 2.2

SMILES,growth yield (40 h) [%],growth yield (72 h) [%]
CN[C@@H]1[C@H](O[C@H]2[C@H](O[C@H]3[C@H](O)[C@@H](O)[C@H](NC(=N)N)[C@@H](O)[C@@H]3NC(=N)N)O[C@@H](C)[C@]2(O)CO)O[C@@H](CO)[C@H](O)[C@H]1O [Dihydrostreptomycin sulfate],96.9,98
c1ccc2c(CC3=NCCN3)cccc2c1 [Naphazoline hydrochloride],101 ± 2.4,100
Clc1ccc(C(Cn2ccnc2)OCc2ccsc2Cl)c(Cl)c1 (stereo not drawn) [Tioconazole],2.22 ± 1.6,1.89 ± 0.84
O=c1[nH]c(=O)n([C@H]2C[C@H](O)[C@@H](CO)O2)cc1I [Idoxuridine],102 ± 3.8,99.4 ± 3.1
CCOC(=O)[C@@](C)(N)Cc1ccc(O)c(O)c1 [Methyldopate hydrochloride],104 ± 5.2,97.85 ± 0.94
COc1ccc(C(=O)c2ccccc2)c(O)c1 [Oxybenzone],53.8 ± 4.3,62.9
Nc1ncn(C2OC(CO)C(O)C2O)c(=O)n1 (stereo not drawn) [Azacytidine-5],89.4 ± 5.9,88.4 ± 4.3
CC[N+](CC)(CC)CCC(O)(c1ccccc1)C1CCCCC1 (stereo not drawn) [Tridihexethyl chloride],103 ± 6.3,101 ± 4.5
CCn1cc(C(=O)O)c(=O)c2cnc(N3CCNCC3)nc21 [Pipemidic acid],94.4 ± 3.5,92.7
CO/N=C(\C(=O)N[C@@H]1C(=O)N2C(C(=O)OC(C)OC(C)=O)=C(COC(N)=O)CS[C@H]12)c1ccco1 (stereo partly drawn) [Cefuroxime axetil],97.05 ± 0.16,96.5 ± 1.7
O=C1c2cccc3c2[C@H](CCC3)CN1[C@@H]1CN2CCC1CC2 [Palonosetron hydrochloride],103 ± 6,99 ± 4.2
NS(=O)(=O)c1cc(C2(O)NC(=O)c3ccccc32)ccc1Cl (stereo not drawn) [Chlorthalidone],102 ± 3.6,105 ± 3.7
Cc1onc(-c2ccccc2)c1-c1ccc(S(N)(=O)=O)cc1 [Valdecoxib],107 ± 11,104 ± 8.3
CN1[C@@H]2CC[C@H]1C[C@@H](OC(=O)c1c[nH]c3ccccc13)C2 [Tropisetron hydrochloride],104 ± 10,104 ± 8.6
Nc1ccc(C(=O)O)c(O)c1 [4-aminosalicylic acid],93.1,89.36 ± 0.42
CC(Cc1cccc(C(F)(F)F)c1)NCCOC(=O)c1ccccc1 (stereo not drawn) [Benfluorex],83.5 ± 3.5,95.9 ± 1.9
CN1CCCN=C1/C=C/c1cccc(O)c1 [Oxantel pamoate],93.4 ± 0.64,99.8 ± 1.1
CCOC(=O)[C@H](CCc1ccccc1)N[C@@H](C)C(=O)N1Cc2ccccc2C[C@H]1C(=O)O [Quinapril hydrochloride],98.8 ± 3.8,98.1 ± 1.1
Cc1cc(C2CCCCC2)n(O)c(=O)c1 [Ciclopirox ethanolamine],1.27 ± 1.3,1.15 ± 1.1
CCCCNc1ccc(C(=O)OCCOCCOCCOCCOCCOCCOCCOCCOCCOC)cc1 [Benzonatate],92.1 ± 2.5,89.1 ± 2.1
N#Cc1ccc(C(c2ccc(C#N)cc2)n2cncn2)cc1 [Letrozole],103 ± 1.1,101.5 ± 0.42
CSc1ccc2c(c1)C(N1CCN(C)CC1)Cc1ccccc1S2 (stereo not drawn) [Methiothepin maleate],43.5 ± 3.5,75.4 ± 3.2

SMILES,growth yield (40 h) [%],growth yield (72 h) [%]
CC(COc1ccccc1)NC(C)C(O)c1ccc(O)cc1 (stereo not drawn) [Isoxsuprine hydrochloride],101 ± 1.1,98.6 ± 2.3
CO[C@@H]1[C@@H](OC(N)=O)[C@@H](O)[C@H](Oc2ccc3c(O)c(NC(=O)c4ccc(O)c(CC=C(C)C)c4)c(=O)oc3c2C)OC1(C)C [Novobiocin sodium salt],92 ± 1.8,115 ± 4.7
Cc1cnc(C(=O)NCCc2ccc(S(=O)(=O)NC(=O)NC3CCCCC3)cc2)cn1 [Glipizide],103.7 ± 0.48,104.3 ± 0.52
CCOC(=O)O[C@]1(C(=O)COC(=O)CC)CC[C@H]2[C@@H]3CCC4=CC(=O)C=C[C@]4(C)[C@H]3[C@@H](O)C[C@@]21C [Prednicarbate],118 ± 3,114 ± 2.8
CC(C)n1c(/C=C/C(O)CC(O)CC(=O)O)c(-c2ccc(F)cc2)c2ccccc21 (stereo not drawn) [Fluvastatin sodium salt],1.91 ± 1.3,1.78 ± 0.94
Cc1cc(=O)oc2cc(O)ccc12 [Hymecromone],101 ± 0.32,97.01 ± 0.94
CCC(C)n1ncn(-c2ccc(N3CCN(c4ccc(OCC5COC(Cn6cncn6)(c6ccc(Cl)cc6Cl)O5)cc4)CC3)cc2)c1=O (stereo not drawn) [Itraconazole],4.77 ± 2.2,13.2
NS(=O)(=O)c1cc2c(cc1C(F)(F)F)NC(Cc1ccccc1)NS2(=O)=O (stereo not drawn) [Bendroflumethiazide],106 ± 3.3,102 ± 3.4
CCCCC(CC)CNC(=N)NC(=N)NCCCCCCNC(=N)NC(=N)NCC(CC)CCCC (stereo not drawn) [Alexidine dihydrochloride],1.91 ± 0.32,1.89 ± 0.63
C=C1C[C@H]2[C@@H]3C=C(C)C4=CC(=O)CC[C@]4(C)[C@H]3CC[C@]2(C)[C@@]1(OC(C)=O)C(C)=O [Melengestrol acetate],96.6 ± 1.6,94.5 ± 2.4
CC(=O)N[C@@H](CC(=O)N[C@@H](CCC(=O)O)C(=O)O)C(=O)O [Spaglumic acid],101 ± 3.5,99.5 ± 1.4
CC(C)[C@H](N)C(=O)OCCOCn1cnc2c(=O)nc(N)[nH]c21 [Valacyclovir hydrochloride],102,103
CN(C)CCOC(c1ccc(Cl)cc1)c1ccccn1 (stereo not drawn) [Carbinoxamine maleate salt],97.7 ± 4.3,97.8 ± 2.6
NS(=O)(=O)Cc1noc2ccccc12 [Zonisamide],104.5 ± 0.95,98.8 ± 1.9
NC[C@@H]1O[C@H](O[C@H]2[C@@H](O)[C@H](O[C@@H]3[C@@H](O)[C@H](N)C[C@H](N)[C@H]3O[C@H]3O[C@H](CO)[C@@H](O)[C@H](O)[C@H]3N)O[C@@H]2CO)[C@H](N)[C@@H](O)[C@@H]1O [Paromomycin sulfate],102.6 ± 0.32,96.59 ± 0.32
Cc1ccccc1OCC(O)CO (stereo not drawn) [Mephenesin],98 ± 3.3,99.5 ± 3.5
O=C(NCCO[N+](=O)[O-])c1cccnc1 [Nicorandil],102.9 ± 0.32,102 ± 4.2
CN(C)CCCN1c2ccccc2Sc2ccc(C(F)(F)F)cc21 [Triflupromazine hydrochloride],74.66 ± 0.32,92.1 ± 2.1
O=C(CCCN1CCC(O)(c2ccc(Br)cc2)CC1)c1ccc(F)cc1 [Bromperidol],104.4 ± 0.48,105.4 ± 0.1
NS(=O)(=O)c1cc2c(cc1C(F)(F)F)NCNS2(=O)=O [Hydroflumethiazide],102 ± 2.4,100 ± 3.1
